Test results as given in ChEMBL document CHEMBL1157539, “Thousands of chemical starting points for antimalarial lead identification” (Nature, 2010).

test system: Plasmodium falciparum; assay: GSK_TCMDC: Inhibition of Plasmodium falciparum Dd2 in whole red blood cells, using parasite LDH activity as an index of growth. Test compounds present at 2uM; type: functional

Structure (SMILES) | Inhibition [%]
Cc1nnc(Sc2ncnc3scc(-c4ccc(F)cc4)c23)s1 | 50
Cc1ccccc1C(=O)NC(NC(=S)Nc1ccc([N+](=O)[O-])cc1)C(Cl)(Cl)Cl (stereo not drawn) | 39
O=C(Cc1cccc(Cl)c1)Nc1ccc(N2CCC(NCc3ccc4ncccc4c3)CC2)cc1 | 8
CCOc1c(CNCCCNc2cc(O)c3ccccc3n2)cc(I)cc1OC | 6
COc1ccc(-c2cnc3[nH]cc(-c4ccc(C(=O)O)c(C)c4)c3c2)cn1.O=C(O)C(F)(F)F | 99
Br.CC1(C)NC(N)=NC(=N)N1OCc1cccs1 | 0
CCN1CCN(c2ccc(NC(=O)c3cc4c(C)nn(-c5ccccc5)c4s3)cc2C)CC1 | 81
Cc1cccc(CN2CCCN(Cc3ccc(C(=O)Nc4ccc(C)c(F)c4)cc3)CC2)c1.O=C(O)C(F)(F)F | 3
O=c1cc(NCCCNC2CCCc3c2ccc2ccccc32)[nH]c2ccccc12 (stereo not drawn) | 30
Cl.N#Cc1ccc(-c2ccc(C(=O)Nc3ccc4c(c3)CCN(C3CCC3)CC4)nc2)cc1 | 63
O=C(NCCNc1ccnc(Nc2ccc(F)cc2)n1)Nc1ccc2c(c1)OCO2 | 3
Fc1ccc2[nH]c(-c3ccc(-c4ccc(CNCc5ccccc5)cc4)cc3)nc2c1.O=C(O)C(F)(F)F | 94
CCCCCN1CCCN(Cc2cccc(NC(=O)c3ccc(Cl)c(Cl)c3)c2)CC1.O=C(O)C(F)(F)F | 28
O=CO.O=S1(=O)NCc2ccc(Nc3nccc(Nc4ccc5c(cnn5Cc5ccccc5)c4)n3)cc21 | 33
Cc1ccccc1C1CCN(C2CCC(NC(=O)c3cc4cc(Cl)ccc4o3)CC2)CC1 (stereo not drawn) | 30
CC(C)(Oc1c(C2CCN(CCCCNC(=O)c3ccc(-c4ccc(C#N)cc4)cc3)CC2)ccc2c1CCCC2)C(N)=O | 82
Br.N=C1N=C(N)NC2(CCCCC2)N1OCC1CCCCC1 | 49
O=C(Nc1cccc(CN2CCCN(Cc3cccc(F)c3)CC2)c1)c1ccc(Cl)c(Cl)c1.O=C(O)C(F)(F)F | 6
COc1ccc2ncc(F)c(CCN3CC[C@H](NCc4cc5c(s4)CCCN5)[C@H](O)C3)c2n1.Cl | 16
CC(C)CN1CCCN(Cc2cccc(NC(=O)c3ccc(Cl)c(Cl)c3)c2)CC1.O=C(O)C(F)(F)F | 9

Structure (SMILES) | Inhibition [%]
COc1ccc(CN(C)CCCc2ccc(NC(=O)Cc3ccc4nc(-c5ccccc5)ccc4c3)cc2)cc1OC | 0
CCN(CCCN1CCCCC1)c1nc(C)cc(Nc2ccc(Cl)cc2)n1 | 92
Cc1cc(N[C@@H](CC(C)C)C(=O)NCc2cccc(F)c2)nc(NCCc2ccc(F)cc2)n1.O=C(O)C(F)(F)F | 6
O=C(O)C(F)(F)F.O=[N+]([O-])c1cccc(CNCC2CCN(Cc3ccc4ccccc4c3)CC2)c1 | 42
Cc1cc(=O)c2cc(-c3ccc(OC(F)(F)F)cc3)ccc2[nH]1 | 95
N=C(N)CCN(Cc1ccccc1)c1ccc(Cl)cc1 | 98
COc1ccc2ccccc2c1CCCCN1CCN(CC(c2ccc(F)cc2)N2CCC(N3CCCC3)CC2)CC1.O=C(O)C(F)(F)F (stereo not drawn) | 73
CC(=O)c1c(Nc2c(C)cc(C)cc2C)oc(C)cc1=O | 83
CN1CCN(C(C(=O)NCc2cc(Cl)cc(Cl)c2)c2ccc(NC(=O)Nc3ccccc3)cc2)CC1.O=C(O)C(F)(F)F (stereo not drawn) | 43
Br.CC(C)(C)c1ccc(OCCCON2C(=N)N=C(N)NC2(C)C)c(C(C)(C)C)c1 | 97
CC1(C)CC(NC(=O)NC2CCN(Cc3ccccc3)CC2)CC(C)(CNC(=O)NC2CCN(Cc3ccccc3)CC2)C1 (stereo not drawn) | 2
Cc1cccc2nc(-c3ccc(-c4ccc(CN5CCCC(N)C5)cc4)s3)[nH]c12.O=C(O)C(F)(F)F (stereo not drawn) | 100
COc1ccc2nccc([C@@H](O)CN3CCC(NC(=O)/C=C/c4ccc(F)c5ccccc45)CC3)c2c1 | 75
CCCN1CCC(NCc2cn(C)nc2-c2ccc(Oc3ccccc3)cc2)CC1 | 44
Nc1nc(N)c2c(ccc3c2ccn3Cc2ccc(Cl)cc2)n1 | 99
O=S1(=O)NC2(CCN(CCc3ccc(Cl)cc3)CC2)Nc2cc(F)cc(F)c21 | 5
CC(C)(C)c1ccc2[nH]c(-c3ccc(/C=C/C(=O)NCc4cccc(C(F)(F)F)c4)cc3)nc2c1 | 11
CSC1=NC(C)(C)CC2(CC(c3cccc(C)c3)c3cc(Cl)c(O)cc3O2)N1 (stereo not drawn) | 73
CC(Nc1ncc(-c2ccsc2)c(-c2nccs2)n1)c1ccc2c(c1)OCCO2 (stereo not drawn) | 66

test system: HepG2; assay: GSK_TCMDC: Percent inhibition of human HepG2 cell line. Test compounds present at 10uM.; type: functional

Structure (SMILES) | Inhibition [%]
Cc1nnc(Sc2ncnc3scc(-c4ccc(F)cc4)c23)s1 | 13
Cc1ccccc1C(=O)NC(NC(=S)Nc1ccc([N+](=O)[O-])cc1)C(Cl)(Cl)Cl (stereo not drawn) | 0
O=C(Cc1cccc(Cl)c1)Nc1ccc(N2CCC(NCc3ccc4ncccc4c3)CC2)cc1 | 10
CCOc1c(CNCCCNc2cc(O)c3ccccc3n2)cc(I)cc1OC | 0
COc1ccc(-c2cnc3[nH]cc(-c4ccc(C(=O)O)c(C)c4)c3c2)cn1.O=C(O)C(F)(F)F | 23
Br.CC1(C)NC(N)=NC(=N)N1OCc1cccs1 | 60
CCN1CCN(c2ccc(NC(=O)c3cc4c(C)nn(-c5ccccc5)c4s3)cc2C)CC1 | 32
Cc1cccc(CN2CCCN(Cc3ccc(C(=O)Nc4ccc(C)c(F)c4)cc3)CC2)c1.O=C(O)C(F)(F)F | 47
O=c1cc(NCCCNC2CCCc3c2ccc2ccccc32)[nH]c2ccccc12 (stereo not drawn) | 0
Cl.N#Cc1ccc(-c2ccc(C(=O)Nc3ccc4c(c3)CCN(C3CCC3)CC4)nc2)cc1 | 21
O=C(NCCNc1ccnc(Nc2ccc(F)cc2)n1)Nc1ccc2c(c1)OCO2 | 15
Fc1ccc2[nH]c(-c3ccc(-c4ccc(CNCc5ccccc5)cc4)cc3)nc2c1.O=C(O)C(F)(F)F | 35
CCCCCN1CCCN(Cc2cccc(NC(=O)c3ccc(Cl)c(Cl)c3)c2)CC1.O=C(O)C(F)(F)F | 30
O=CO.O=S1(=O)NCc2ccc(Nc3nccc(Nc4ccc5c(cnn5Cc5ccccc5)c4)n3)cc21 | 0
Cc1ccccc1C1CCN(C2CCC(NC(=O)c3cc4cc(Cl)ccc4o3)CC2)CC1 (stereo not drawn) | 22
CC(C)(Oc1c(C2CCN(CCCCNC(=O)c3ccc(-c4ccc(C#N)cc4)cc3)CC2)ccc2c1CCCC2)C(N)=O | 34
Br.N=C1N=C(N)NC2(CCCCC2)N1OCC1CCCCC1 | 70
O=C(Nc1cccc(CN2CCCN(Cc3cccc(F)c3)CC2)c1)c1ccc(Cl)c(Cl)c1.O=C(O)C(F)(F)F | 28
COc1ccc2ncc(F)c(CCN3CC[C@H](NCc4cc5c(s4)CCCN5)[C@H](O)C3)c2n1.Cl | 2
CC(C)CN1CCCN(Cc2cccc(NC(=O)c3ccc(Cl)c(Cl)c3)c2)CC1.O=C(O)C(F)(F)F | 10

Structure (SMILES) | Inhibition [%]
COc1ccc(CN(C)CCCc2ccc(NC(=O)Cc3ccc4nc(-c5ccccc5)ccc4c3)cc2)cc1OC | 10
CCN(CCCN1CCCCC1)c1nc(C)cc(Nc2ccc(Cl)cc2)n1 | 30
Cc1cc(N[C@@H](CC(C)C)C(=O)NCc2cccc(F)c2)nc(NCCc2ccc(F)cc2)n1.O=C(O)C(F)(F)F | 0
O=C(O)C(F)(F)F.O=[N+]([O-])c1cccc(CNCC2CCN(Cc3ccc4ccccc4c3)CC2)c1 | 18
Cc1cc(=O)c2cc(-c3ccc(OC(F)(F)F)cc3)ccc2[nH]1 | 0
N=C(N)CCN(Cc1ccccc1)c1ccc(Cl)cc1 | 1
COc1ccc2ccccc2c1CCCCN1CCN(CC(c2ccc(F)cc2)N2CCC(N3CCCC3)CC2)CC1.O=C(O)C(F)(F)F (stereo not drawn) | 74
CC(=O)c1c(Nc2c(C)cc(C)cc2C)oc(C)cc1=O | 7
CN1CCN(C(C(=O)NCc2cc(Cl)cc(Cl)c2)c2ccc(NC(=O)Nc3ccccc3)cc2)CC1.O=C(O)C(F)(F)F (stereo not drawn) | 23
Br.CC(C)(C)c1ccc(OCCCON2C(=N)N=C(N)NC2(C)C)c(C(C)(C)C)c1 | 64
CC1(C)CC(NC(=O)NC2CCN(Cc3ccccc3)CC2)CC(C)(CNC(=O)NC2CCN(Cc3ccccc3)CC2)C1 (stereo not drawn) | 10
Cc1cccc2nc(-c3ccc(-c4ccc(CN5CCCC(N)C5)cc4)s3)[nH]c12.O=C(O)C(F)(F)F (stereo not drawn) | 29
COc1ccc2nccc([C@@H](O)CN3CCC(NC(=O)/C=C/c4ccc(F)c5ccccc45)CC3)c2c1 | 37
CCCN1CCC(NCc2cn(C)nc2-c2ccc(Oc3ccccc3)cc2)CC1 | 34
Nc1nc(N)c2c(ccc3c2ccn3Cc2ccc(Cl)cc2)n1 | 100
O=S1(=O)NC2(CCN(CCc3ccc(Cl)cc3)CC2)Nc2cc(F)cc(F)c21 | 7
CC(C)(C)c1ccc2[nH]c(-c3ccc(/C=C/C(=O)NCc4cccc(C(F)(F)F)c4)cc3)nc2c1 | 31
CSC1=NC(C)(C)CC2(CC(c3cccc(C)c3)c3cc(Cl)c(O)cc3O2)N1 (stereo not drawn) | 0
CC(Nc1ncc(-c2ccsc2)c(-c2nccs2)n1)c1ccc2c(c1)OCCO2 (stereo not drawn) | 14
